Bioassay records (PubChem BioAssay)
Rows were chosen to be rich in hits. Some 4.6% of all compounds tested hit in one or more screens of this group.
ADAM17 inh – inhibitors of human ADAM17. inhibition, % at 6.95 µM. P78536. 370,000 tested, 0.83% active. recombinant ADAM17, EDANS/DABCYL FRET peptide cleavage. AID 720648;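 active means inhibition above the mean of compounds lying between control limits plus 3 SD, set per campaign, cut at about 8.5% in these data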;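 further: 0% = DMSO-only wells as the low control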
NR3A LBD binder – modulates the human NR3A ligand-binding domain; NR3A LBD differential scanning fluorimetry, Tm shift; 0% = protein alone, 100% = glycine-bound protein; Tm shift relative to glycine control, % at 25 µM; 340,000 tested, 2.5% active; AID 1259313;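 active means melting temperature shift of at least 10% of the positive control shift, at one fixed dose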
FAS TE block – inhibitors of human fatty acid synthase thioesterase domain | P49327 | recombinant FAS-TE, OMFH fluorogenic substrate, fluorescence endpoint | inhibition, % at 15 µM | 360,000 tested, 0.67% active | AID 602261;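 active means compounds whose normalised, plate-corrected inhibition of enzyme fluorescence in the single-dose primary screen is 50% or more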;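 further: 0% = DMSO with enzyme and 100% = substrate without enzyme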
KLK7 zymogen act – activates the human kallikrein-7 zymogen. P49862. purified proKLK7, EDANS-DABCYL substrate fluorescence; 100% is mature enzyme control, 0% vehicle. activation, % at 7 µM. 370,000 tested, 0.9% active;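 active means activation above the mean of all tested compounds plus 3 SD, computed per campaign excluding outliers beyond control limits, cut at about 13% in these data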
ADAM10 inh – ADAM10 inhibition, QFRET primary screen. 370,000 tested, 0.62% active. recombinant ADAM10, EDANS/DABCYL FRET peptide cleavage, 3 h. inhibition, % at 7 µM. AID 720582;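 active means inhibition above a per-campaign cutoff equal to the mean of compounds falling between control-based bounds plus 3 SD, cut at about 20% in these data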;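 further: 0% = DMSO wells while the 100% control is not disclosed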
Target sequence (O14672 214-748 limits assumed): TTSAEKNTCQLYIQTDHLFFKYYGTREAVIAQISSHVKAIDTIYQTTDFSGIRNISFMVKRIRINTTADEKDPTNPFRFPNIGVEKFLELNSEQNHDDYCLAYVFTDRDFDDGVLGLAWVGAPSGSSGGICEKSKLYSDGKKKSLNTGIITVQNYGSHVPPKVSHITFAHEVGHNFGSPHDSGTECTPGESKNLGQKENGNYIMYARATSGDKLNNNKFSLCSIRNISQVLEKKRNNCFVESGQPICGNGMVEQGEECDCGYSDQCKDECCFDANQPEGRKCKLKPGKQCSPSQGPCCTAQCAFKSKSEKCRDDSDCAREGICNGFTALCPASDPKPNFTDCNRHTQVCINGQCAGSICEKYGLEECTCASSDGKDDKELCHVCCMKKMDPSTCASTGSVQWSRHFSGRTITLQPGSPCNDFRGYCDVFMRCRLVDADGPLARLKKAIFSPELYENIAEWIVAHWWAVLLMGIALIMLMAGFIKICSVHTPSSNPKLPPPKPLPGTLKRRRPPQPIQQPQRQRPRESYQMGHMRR
FAS-TE inh conf – confirmation of human fatty acid synthase thioesterase inhibitors. 2,300 tested, 45% active. AID 624325. shares compounds with FAS TE block. inhibition, % at 15 µM. recombinant FAS-TE, OMFH fluorogenic substrate, fluorescence;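 active means compounds inhibiting the enzyme by at least 50% at 15 µM in any one of the replicates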;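 further: 0% = enzyme with DMSO only and 100% = wells lacking enzyme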
* marks the source's active call; other numbers are inactive results; i = inactive; nt = not tested or not shown.

SMILES	ADAM17 inh	NR3A LBD binder	FAS TE block	KLK7 zymogen act	ADAM10 inh	FAS-TE inh conf
O=C1OCCN1C(=O)[C@H]1[C@H](c2ccc(F)cc2)C(c2cccc(Cl)c2)=NN1c1ccc(Br)cc1	i	25*	73*	-459	i	21
Cc1nc2scc(-c3ccccc3)c2c(=O)o1	-6	0	51*	0	-8	73*
Clc1nc(Oc2ccccc2)nc(-c2cn(-c3ccccc3)c3ccccc23)n1	-26	3	4	1	-52	nt
CCS(=O)(=O)c1ccc2oc(Nc3ccc(C(C)C)cc3)nc2c1	3	-3	52*	0	8	47*
O=C1c2ccc(Cl)cc2S(=O)(=O)c2cccc(C(=O)N3CCN(c4ccc(Cl)cn4)CC3)c21	8	-4	59*	0	9	5
CCS(=O)(=O)c1ccc(-c2csc(-c3ccccc3)n2)c(Cl)c1Cl	-4	2	84*	1	-4	71*
Cc1sc(NC(=O)Cc2ccc3c(c2)OCO3)nc1-c1ccc2c(c1)CCN2C(=O)c1ccccc1F	-2	-4	81*	0	0	14
CC(C)(C)c1ccc(Cn2cnc(-c3ccc([N+](=O)[O-])cc3)c2)cc1	4	7	51*	-1	5	31
CC(=O)N(C1=C(Cl)C(=O)c2ccccc2C1=O)C1CCCCC1	-2	-5	80*	-1	-9	71*
CCOC1=C2CN(S(=O)(=O)c3ccc(C)cc3)[C@@H](c3cccs3)C[C@H]2[C@H]2C(=O)N(c3ccccc3)C(=O)[C@H]2C1	-2	nt	78*	0	-4	22
CCCCc1c(-c2ccccc2OC)ncn1Cc1cccc(OC)c1	-1	nt	nt	0	-6	nt
COc1ccc(S(=O)(=O)n2ccc(-c3cnc(-c4ccccc4)s3)n2)cc1	-78	-9	58*	-39	-225	42
CCN(CCOC(=O)Nc1ccc(Cl)cc1)C(=O)Nc1ccc(Cl)cc1	4	nt	nt	0	14	nt
O=C(Nc1ccc(F)cc1)OCCN1C(=O)CCC12CCC(c1ccc(Cl)cc1)CC2 (stereo unspecified)	1	nt	nt	0	1	nt
O=S(=O)(NCCNS(=O)(=O)c1c(F)cccc1F)c1ccc2c(c1)OCCO2	-2	-8	-9	0	-9	nt
c1ccc(CNc2nc(-c3cccnc3)nc3ccccc23)cc1	0	-4	7	0	3	nt
CSCC[C@H](NC(=O)c1ccc(Cl)c([N+](=O)[O-])c1)c1nc2ccccc2[nH]1	4	-11	59*	0	8	64*
CCOc1ccc(N2CC(C(=O)Nc3ccc(S(=O)(=O)N4CCCCC4)cc3)CC2=O)cc1 (stereo unspecified)	-1	-3	10	0	-2	nt
Cc1cc(C)c(C#N)c(SCS(=O)Cc2ccc(Cl)cc2)n1 (stereo unspecified)	3	0	69*	0	-3	71*
COc1ccc(N2C(=O)c3[nH]nc(-c4ccccc4)c3C2c2ccc(Br)cc2)cc1 (stereo unspecified)	0	nt	nt	0	5	nt
Cc1cc(N2CCN(C(=O)OC(C)(C)C)C[C@@H]2C)ccc1Br	-1	nt	nt	1	-3	nt
CC[C@@]12C(=O)N(c3cccc(Br)c3)C(=O)N1[C@H](c1ccc(Cl)cc1)[C@@H]1C(=O)N(C3CCCCC3)C(=O)[C@@H]12	0	-9	87*	0	4	19
CC(C)(C)C(=O)OC12CCCN(C1)/C(=C/c1ccncc1)C2 (stereo unspecified)	-1	nt	nt	0	0	nt
O=C(CNC(=O)c1ccccc1)N/N=C/c1cc(Br)ccc1O	-25	-11	54*	-93	-86	44*
CCCCCCC12C(=Cc3cc4c(cc31)OCCO4)c1cc(OC)c(OC)cc1C(CC(=O)NCc1ccccc1)N2C(=O)OC (stereo unspecified)	-6	nt	nt	0	-25	nt
SMILES	ADAM17 inh	NR3A LBD binder	FAS TE block	KLK7 zymogen act	ADAM10 inh	FAS-TE inh conf
C=CCN1C(=O)[C@@H](CC(=O)NCCCOC)[C@]2(C(=O)OC)CCCCC=C12	2	nt	nt	0	0	nt
CC(C)(N[C@@H](Cc1c[nH]c2ccccc12)C(=O)NCCCc1ccccc1)C(=O)NCc1ccccc1	4	nt	nt	nt	11	nt
CN(CCc1ccccc1)C(=O)c1ccc(NC(=O)Cc2ccc(NC(=O)C3CCN(S(=O)(=O)c4cccc([N+](=O)[O-])c4)CC3)cc2)cc1	7	7	62*	0	16	11
COc1cc(OC)cc(C(=O)NCC(=O)NCCN2C(=O)S/C(=C\c3ccccc3Cl)C2=O)c1	0	-1	23	0	2	nt
CC1(C(=O)NS(=O)(=O)c2ccc(C#N)cc2)CCN1C(=O)Cc1ccc(Cl)cc1Cl (stereo unspecified)	-3	nt	55*	0	-15	70*
CCCCOc1ccc(-c2c(C#N)c(N)nc(SCC(N)=O)c2C#N)cc1	0	17*	76*	-3	6	92*
CCOC(=O)C1CCN(c2cc3c(cc2NC(=O)c2ccc(OC)c(OC)c2)n(C)c(=O)n3C)CC1	-8	1	12	4	-25	nt
COC(=O)[C@]12C[C@H](CC(=O)N3CCCC3)C(=O)N(Cc3ccc(Cl)cc3Cl)C1=C[C@H](C(C)C)O[C@@H]2C1CC1	3	nt	nt	0	9	nt
C/C(=N\NC(=O)c1nnn(-c2nonc2N)c1-c1ccc(Cl)c(Cl)c1)c1ccncc1	-3	-10	55*	0	2	56*
COC(=O)C1=C(C)NC(C)=C(C(=O)OC)C(N2C(=O)CCC2=O)C1 (stereo unspecified)	-3	nt	nt	-1	-6	nt
Nc1[nH]c(C(=O)c2ccc(Br)cc2)c(-c2ccncc2)c1C(=O)c1ccccc1	-4	nt	nt	0	-13	nt
CN(CCc1ccccc1)C(=O)c1ccc(NC(=O)Cc2cccc(NC(=O)C3CCN(S(=O)(=O)c4cccc([N+](=O)[O-])c4)CC3)c2)cc1	0	10*	55*	1	6	9
N#CCSc1ccc(-c2nc3ccccc3[nH]2)cn1	-26	-10	1	1	-69	nt
CCc1ccc(OCC(=O)N2c3ccccc3CCc3ccccc32)cc1	8	-1	52*	0	19	22
O=C(O)c1ccc(N/N=C/c2ccc(-c3cc(Cl)ccc3Cl)o2)cc1	-9	-6	81*	0	-31	84*
COC(=O)c1cc(-c2ccc(F)c(Cl)c2)c(=O)n2c1CCC2	-6	nt	nt	0	-11	nt
CCC1CCCCN1CCCNC(=O)c1ccc2c(c1)N(Cc1c(F)cccc1Cl)C(=O)CS2 (stereo unspecified)	2	0	0	0	3	nt
O=C(OC12CCCN(C1)/C(=C/c1cccnc1)C2)c1ccc(F)cc1 (stereo unspecified)	-3	nt	nt	0	-4	nt
